These results are taken from PubChem BioAssay (NCATS).

In experiment [1] the target is Glucocorticoid receptor (Homo sapiens) (UniProt P04150). Kind of experiment: qHTS assay for small molecule agonists of glucocorticoid receptor signaling (AID 588532; active = well fitted curve in the direction sought with a large enough effect in the signal ratio, with a control signal flat; the % refers to the signal ratio;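 also: 100% = dexamethasone at 0.1 µM and 0% = DMSO only wells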). Conditions: HeLa MMTV-bla, beta-lactamase ratio, agonist, 18 h; stronger effect = higher value; percent of dexamethasone control, DMSO zero. An outline of the steps: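 Quantitative HTS using CellSensor MMTV-bla HeLa cells in charcoal/dextran-treated serum; compounds tested up to 92 uM. After 18 h at 37 C, CCF4 dye reported reporter induction.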
A general note: Quantitative high-throughput screening tests each substance at several concentrations.

The target is the same in experiment [2]. As to the kind of experiment: qHTS assay for small molecule antagonists of glucocorticoid receptor signaling (AID 588533; active = well fitted inhibition curve with a large enough effect in the signal ratio, with a control signal flat, not every such curve was filed as active; the % refers to the signal ratio;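 also: cells stimulated with 2 nM dexamethasone as agonist; % is scaled to controls: 0 for no effect and ±100 for the full control effect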). An outline of the steps:
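Antagonist-mode qHTS: compound titrations added to GRE-bla HeLa cells, then dexamethasone 2 nM final; 18 h, 37 C. CCF4 FRET fluorescence normalized to dexamethasone and DMSO; IC50 from Hill fit.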

Experiment [3] is described as follows: qHTS assay for small molecule antagonists of peroxisome proliferator-activated receptor delta signaling (AID 588535; active = well fitted inhibition curve with a large enough effect in the signal ratio, with a control signal flat, not every such curve was filed as active; the % refers to the signal ratio;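 as to max response: cells co-treated with a PPAR-delta agonist as stimulator during compound exposure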). Conditions: HEK293T PPARd-UAS-bla, beta-lactamase FRET ratio, 18 h; 460 nm channel. Put shortly: (§1)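 Antagonist-mode qHTS using GeneBLAzer PPAR-delta-UAS-bla HEK293T cells; compound exposure 18 hrs at 37 C over a titration. Ratiometric CCF4 fluorescence at 460/530 nm; concentration-response points fitted to the Hill equation.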

Experiment [4] has as its target Peroxisome proliferator-activated receptor delta (Homo sapiens) (UniProt Q03181). The experiment is described as above. An outline of the steps: as §1
Experiment [5] deals with Peroxisome proliferator-activated receptor gamma (Homo sapiens) (UniProt P37231). Kind of experiment: qHTS assay for small molecule agonists of peroxisome proliferator-activated receptor gamma signaling (AID 588536; active = well fitted curve in the direction sought with a large enough effect in the signal ratio, with a control signal flat, not every such curve was filed as active; the % refers to the signal ratio;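 also: 0% = DMSO basal wells and 100% = rosiglitazone at 2 µM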). Put shortly:
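Using GeneBLAzer HEK293 cells, response was quantified by CCF4 fluorescence and normalized between basal DMSO (0%) and rosiglitazone 2 uM (100%); curves yielded half-maximal stimulation concentration and efficacy.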

Experiment [6] shares this target. As to the kind of experiment: qHTS assay for small molecule antagonists of peroxisome proliferator-activated receptor gamma signaling (AID 588537; active = well fitted inhibition curve with a large enough effect in the signal ratio, with a control signal flat, not every such curve was filed as active; the % refers to the signal ratio;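 also: reporter cells co-stimulated with 50 nM rosiglitazone agonist during compound treatment; % of control where 0% means no effect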). Put shortly: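 Cell-based beta-lactamase assay; GW9662 served as the antagonist control. Stimulation used rosiglitazone, final 50 nM, 16 h, 37 C.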
Experiment [7] concerns the target Vitamin D3 receptor (Homo sapiens) (UniProt P11473). As to the kind of experiment: qHTS assay for small molecule antagonists of vitamin D receptor signaling (AID 588541).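 Also: receptor activated by calcitriol during compound treatment; series mostly up to about 77 µM; % is scaled to controls: 0 for no effect and ±100 for the full control effect.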 Put shortly: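 Antagonist-mode beta-lactamase reporter assay: HEK293T VDR-UAS-bla cells were exposed to titrated compound alongside 1-alpha,25-dihydroxyvitamin D3 at 3 nM final for 16 h. Values were normalized to the 50 nM agonist control and DMSO basal, with IC50 and efficacy from Hill equation fits.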

The target is the same in experiment [8]. As to the kind of experiment: qHTS assay for small molecule agonists of vitamin D receptor signaling (AID 588543).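 Also: 0% = DMSO basal and 100% = reference agonist control.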 An outline of the steps: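 Reporter cells (HEK293T, VDR-UAS-bla) were seeded in medium with 2% charcoal-stripped serum and incubated 5 h, then compounds in concentration series were added for 16 h at 37 °C. Stimulation was scaled between DMSO basal and 50 nM 1α,25-dihydroxyvitamin D3.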

Experiment [9] is described as follows: qHTS assay for small molecule agonists of retinoid X receptor alpha signaling (AID 588544). The note with it: HEK293T RXRa-UAS-bla, beta-lactamase reporter, 18 h; 530 nm emission.
The target in experiment [10] is Thyroid hormone receptor beta (Homo sapiens) (UniProt P10828). Kind of experiment: qHTS assay for small molecule agonists of thyroid hormone receptor beta signaling (AID 588545).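 Also: 0% = DMSO only and 100% = 10 nM T3.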 Put shortly: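 TR-UAS-bla GripTite HEK 293 cells (2500/well, medium with 2% charcoal/dextran FBS) were treated in agonist mode for 18 h at 37 C, titrated. Beta-lactamase was read by CCF4 ratio after 2 h; normalized to 10 nM T3 (100%) and DMSO, Hill-fitted for EC50 and efficacy.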

Experiment [11] is described as follows: qHTS assay for small molecule antagonists of retinoid X receptor alpha signaling (AID 588546; active = well fitted inhibition curve with a large enough effect in the signal ratio, with a control signal flat, not every such curve was filed as active; the % refers to the signal ratio;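 also: cells stimulated with 9-cis-retinoic acid as agonist; % is scaled to controls: 0 for no effect and ±100 for the full control effect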). Conditions: HEK293T RXRa-UAS-bla, beta-lactamase ratio, antagonist mode; measured here: W530 green channel, cytotoxicity proxy. Put shortly:
(§2)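 Beta-lactamase reporter inhibition, read as CCF4 fluorescence ratio (ex 405, em 460/530 nm) after 2 h at RT. HEK293T UAS-bla cells, 2500/well, were stimulated with 9-cis-RA at 500 or 100 nM final alongside test compound for 18 h at 37 C.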

Experiment [12] has as its target Retinoic acid receptor RXR-alpha (Homo sapiens) (UniProt P19793). The experiment is described as above. Conditions: HEK293T RXRa-UAS-bla, beta-lactamase ratio, antagonist mode. Put shortly: as §2
For experiment [13], the target named is Thyroid hormone receptor beta (Homo sapiens) (UniProt P10828). Kind of experiment: qHTS assay for small molecule antagonists of thyroid hormone receptor beta signaling (AID 588547; active = well fitted inhibition curve with a large enough effect in the signal ratio, with a control signal flat, not every such curve was filed as active; the % refers to the signal ratio;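 also: cells stimulated with 0.4 nM T3 agonist during compound exposure; series mostly up to about 77 µM; % is scaled to controls: 0 for no effect and ±100 for the full control effect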). Conditions: TR-UAS-bla HEK293, beta-lactamase ratio, antagonist mode, 18 h. Put shortly: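 Inhibition of T3-driven (0.4nM final) beta-lactamase reporter activity was measured over 0.59 nM to 92 uM compound after 18 h at 37 C. The cells were GripTite HEK293 TR-UAS-bla in charcoal/dextran-stripped serum, with CCF4 ratio read-out and IC50 from Hill fits.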

Experiment [14] deals with Voltage-gated inwardly rectifying potassium channel KCNH2 (Homo sapiens) (UniProt Q12809). Kind of experiment: qHTS Assay for Small Molecule Inhibitors of the Human hERG Channel Activity (AID 588834; active = well fitted curve in the direction sought with a large enough effect; an effect the other way counts as inactive or inconclusive;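 also: top concentration of the series differs between compounds; % is scaled to controls: 0 for no effect and ±100 for the full control effect; lower thallium flux fluorescence means stronger hERG block; nearly all actives have a fitted effect of over 50% in size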). An outline of the steps:
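Step 1: BacMam hERG transduction of U2OS, 4 hrs RT. Step 2: overnight 37 °C, plate 2000 cells/well, 4 hr. Step 3: FluxOR load, compound 10 min, stimulate, read fluorescence.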

In experiment [15] the target is Luciferin 4-monooxygenase (Photinus pyralis) (UniProt P08659). As to the kind of experiment: Biochemical firefly luciferase enzyme assay for NPC (AID 624030; active = well fitted curve in the direction sought with a large enough effect; an effect the other way counts as inactive or inconclusive;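 also: purified P. pyralis luciferase at 10 nM with luciferin and ATP substrate; series mostly up to about 59 µM; 0% = DMSO and -100% = full luciferase inhibition by PTC124 control; nearly all actives have a fitted effect of over 70% in size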). Put shortly:
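Direct inhibition of firefly luciferase enzyme (10 nM final, 50 mM Tris Acetate) assessed by luminescence within 5 minutes. Percent activity scaled between DMSO and PTC124 positive control, with concentration-effect curves classified by fit quality and response.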

A short description of experiment [16]: S16 Schwann cell viability assay (CellTiter-Glo assay) (AID 624031; active = well fitted curve in the direction sought with a large enough effect; an effect the other way counts as inactive or inconclusive;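 also: cellular ATP luminescence as a viability measure; series mostly up to about 58 µM; plate controls were DMSO-treated cells for no effect and cell-free wells for full effect; nearly all actives have a fitted effect of over 70% in size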). Put shortly: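 This viability control uses native rat S16 Schwann cells grown in DMEM plus 10% FBS. After a 24 h compound treatment at 37 °C, CellTiter-Glo luminescence reports ATP content, scaled against DMSO-treated and cell-free wells.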
In general terms: In ATP-based viability assays light output follows the ATP content of the culture.

Experiment [17] in a line: S16 Schwann cell PMP22 intronic element firefly luciferase assay (AID 624032; active = well fitted curve in the direction sought with a large enough effect; an effect the other way counts as inactive or inconclusive;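 also: series mostly up to about 58 µM; plate controls were DMSO for no effect and PTC124 positive control mean for full effect; nearly all actives have a fitted effect of over 30% in size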). An outline of the steps:
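Luciferase reporter of PMP22 intronic-element expression in stably transfected S16 rat Schwann cells, read by ONE-Glo luminescence after 24 h compound exposure at 37 C. Activity scaled between DMSO (0%) and positive-control PTC124; concentration-effect curves quality-classified.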

Experiment [18] addresses Bile acid receptor (Homo sapiens) (UniProt Q96RI1). Kind of experiment: qHTS assay for small molecule antagonists of farnesoid X receptor signaling (AID 588526). Also: % is scaled to controls: 0 for no effect and ±100 for the full control effect. Put shortly:
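Beta-lactamase reporter antagonist mode: HEK293T FXR-UAS-bla cells, titrated compound, CDCA stimulation, 16 h 37 C, CCF4 dye 2 h RT. Data normalized to CDCA 50 uM and DMSO; Hill-fit IC50.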

Experiment [19] addresses Androgen receptor (Homo sapiens) (UniProt P10275). As to the kind of experiment: qHTS assay for small molecule agonists of androgen receptor signaling (AID 588515; active = well fitted curve in the direction sought with a large enough effect in the signal ratio, with a control signal flat; the % refers to the signal ratio; also: % is scaled to controls: 0 for no effect and ±100 for the full control effect). The note with it: AR-UAS-bla HEK293, beta-lactamase ratio, agonist 16 h; stronger effect = higher value. An outline of the steps:
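Stimulation of an AR-responsive β-lactamase reporter in GripTite HEK293 cells was measured after 16 h compound exposure at 37 °C, via CCF4 fluorescence after 2 h RT. EC50 from Hill fits, normalized to R1881 at 30 nM.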

The target is the same in experiment [20]. As to the kind of experiment: qHTS assay for small molecule antagonists of androgen receptor signaling (AID 588516; active = well fitted curve in the direction sought with a large enough effect in the signal ratio, with a control signal flat, not every such curve was filed as active; the % refers to the signal ratio; also: % is scaled to controls: 0 for no effect and ±100 for the full control effect). Put shortly:
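Cells were plated and incubated 5 h, compounds added in titration, then R1881 (10 nM final) as agonist. After 16 h at 37 C, CCF4 substrate was loaded for 2 h at room temperature and fluorescence measured.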

Values joined by “and” are separate entries in the source; they are usually repeats but may differ in a detail not shown here. Equal values may be shown once. Results filed as inconclusive are left out. Active and inactive are the calls of the source. Unless noted, calls follow the shape of the full dose curve.

Sequence of Retinoic acid receptor RXR-alpha (Homo sapiens) (P19793 whole entry, looked up): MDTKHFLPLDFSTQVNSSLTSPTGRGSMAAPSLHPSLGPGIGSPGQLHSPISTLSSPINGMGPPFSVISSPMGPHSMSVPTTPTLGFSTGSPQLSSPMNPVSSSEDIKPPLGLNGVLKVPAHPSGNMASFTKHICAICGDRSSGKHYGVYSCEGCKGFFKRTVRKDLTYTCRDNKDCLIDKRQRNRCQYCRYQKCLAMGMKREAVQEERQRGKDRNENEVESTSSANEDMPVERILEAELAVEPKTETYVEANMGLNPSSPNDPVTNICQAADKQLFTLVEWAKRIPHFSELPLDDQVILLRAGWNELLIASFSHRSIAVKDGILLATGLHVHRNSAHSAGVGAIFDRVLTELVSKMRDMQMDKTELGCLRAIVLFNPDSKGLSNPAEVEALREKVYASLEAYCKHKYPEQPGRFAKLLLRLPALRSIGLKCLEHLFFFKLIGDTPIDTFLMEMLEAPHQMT
Sequence of Peroxisome proliferator-activated receptor gamma (Homo sapiens) (P37231 whole entry, looked up): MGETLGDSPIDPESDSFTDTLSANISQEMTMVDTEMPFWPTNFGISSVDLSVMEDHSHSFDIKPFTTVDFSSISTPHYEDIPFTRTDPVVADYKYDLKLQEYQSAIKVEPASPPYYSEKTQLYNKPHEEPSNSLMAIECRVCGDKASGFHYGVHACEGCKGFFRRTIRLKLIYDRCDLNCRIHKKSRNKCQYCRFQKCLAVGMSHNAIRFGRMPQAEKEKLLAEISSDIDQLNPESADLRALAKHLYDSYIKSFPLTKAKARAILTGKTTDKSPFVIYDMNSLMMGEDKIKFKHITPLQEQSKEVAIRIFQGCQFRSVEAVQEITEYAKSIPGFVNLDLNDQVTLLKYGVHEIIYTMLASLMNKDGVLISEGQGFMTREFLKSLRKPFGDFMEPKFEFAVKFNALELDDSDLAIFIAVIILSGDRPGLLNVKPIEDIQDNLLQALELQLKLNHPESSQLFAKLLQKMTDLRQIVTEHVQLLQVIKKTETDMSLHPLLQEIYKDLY
Sequence of Luciferin 4-monooxygenase (Photinus pyralis) (P08659 whole entry, looked up): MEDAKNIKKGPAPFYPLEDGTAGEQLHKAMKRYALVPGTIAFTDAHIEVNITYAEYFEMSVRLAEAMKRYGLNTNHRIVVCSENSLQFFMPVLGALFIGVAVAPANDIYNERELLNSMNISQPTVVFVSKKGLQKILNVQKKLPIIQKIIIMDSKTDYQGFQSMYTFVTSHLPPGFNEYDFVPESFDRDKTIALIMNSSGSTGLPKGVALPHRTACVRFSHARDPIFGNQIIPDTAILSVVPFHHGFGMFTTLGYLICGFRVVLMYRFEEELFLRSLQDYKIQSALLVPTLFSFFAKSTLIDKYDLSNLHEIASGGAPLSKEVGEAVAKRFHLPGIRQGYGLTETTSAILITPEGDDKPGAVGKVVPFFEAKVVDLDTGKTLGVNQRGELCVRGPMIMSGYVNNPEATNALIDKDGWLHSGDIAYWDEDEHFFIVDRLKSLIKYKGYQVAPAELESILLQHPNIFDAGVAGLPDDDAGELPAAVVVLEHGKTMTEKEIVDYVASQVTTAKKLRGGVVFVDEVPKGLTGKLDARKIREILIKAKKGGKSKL
Sequence of Peroxisome proliferator-activated receptor delta (Homo sapiens) (Q03181 whole entry, looked up): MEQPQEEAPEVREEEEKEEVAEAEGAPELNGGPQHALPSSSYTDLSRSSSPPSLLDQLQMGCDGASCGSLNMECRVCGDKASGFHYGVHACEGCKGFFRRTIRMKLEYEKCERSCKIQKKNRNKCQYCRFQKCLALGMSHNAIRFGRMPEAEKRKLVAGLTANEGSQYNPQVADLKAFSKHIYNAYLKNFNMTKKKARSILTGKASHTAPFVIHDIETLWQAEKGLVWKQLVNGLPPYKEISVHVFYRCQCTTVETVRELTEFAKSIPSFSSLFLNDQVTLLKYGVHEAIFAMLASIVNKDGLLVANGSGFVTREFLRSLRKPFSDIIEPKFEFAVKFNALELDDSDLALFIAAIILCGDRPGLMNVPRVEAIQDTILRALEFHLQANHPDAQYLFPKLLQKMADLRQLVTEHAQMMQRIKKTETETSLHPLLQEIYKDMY
Sequence of Voltage-gated inwardly rectifying potassium channel KCNH2 (Homo sapiens) (Q12809 whole entry, looked up): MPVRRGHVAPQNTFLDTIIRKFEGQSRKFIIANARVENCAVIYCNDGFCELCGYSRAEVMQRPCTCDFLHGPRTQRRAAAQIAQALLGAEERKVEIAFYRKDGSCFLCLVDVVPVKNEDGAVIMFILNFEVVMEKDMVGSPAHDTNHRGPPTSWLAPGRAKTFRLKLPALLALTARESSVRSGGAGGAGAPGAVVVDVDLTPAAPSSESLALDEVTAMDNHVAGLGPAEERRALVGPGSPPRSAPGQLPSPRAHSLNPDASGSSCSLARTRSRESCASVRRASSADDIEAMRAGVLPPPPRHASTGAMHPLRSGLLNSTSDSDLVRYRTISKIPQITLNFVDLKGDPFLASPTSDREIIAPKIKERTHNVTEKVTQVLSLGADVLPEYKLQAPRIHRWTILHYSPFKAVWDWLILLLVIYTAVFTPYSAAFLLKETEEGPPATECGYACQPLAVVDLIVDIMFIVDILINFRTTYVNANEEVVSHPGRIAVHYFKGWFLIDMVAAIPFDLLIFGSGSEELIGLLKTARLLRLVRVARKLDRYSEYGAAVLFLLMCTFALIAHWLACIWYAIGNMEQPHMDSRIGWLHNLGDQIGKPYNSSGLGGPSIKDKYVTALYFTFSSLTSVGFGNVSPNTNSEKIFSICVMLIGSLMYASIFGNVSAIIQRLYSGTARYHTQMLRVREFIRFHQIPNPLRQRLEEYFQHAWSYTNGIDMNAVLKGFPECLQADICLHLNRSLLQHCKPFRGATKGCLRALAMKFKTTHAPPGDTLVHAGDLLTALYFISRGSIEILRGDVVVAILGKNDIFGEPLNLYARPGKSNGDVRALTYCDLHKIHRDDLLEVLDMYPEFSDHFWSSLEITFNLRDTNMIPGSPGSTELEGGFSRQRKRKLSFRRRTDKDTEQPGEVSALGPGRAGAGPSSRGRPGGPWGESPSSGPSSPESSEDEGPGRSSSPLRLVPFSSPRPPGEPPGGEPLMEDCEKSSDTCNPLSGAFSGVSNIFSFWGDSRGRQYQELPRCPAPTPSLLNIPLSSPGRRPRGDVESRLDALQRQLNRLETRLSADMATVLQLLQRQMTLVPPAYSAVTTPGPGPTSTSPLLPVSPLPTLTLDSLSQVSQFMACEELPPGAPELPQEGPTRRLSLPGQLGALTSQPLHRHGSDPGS
Sequence of Thyroid hormone receptor beta (Homo sapiens) (P10828 whole entry, looked up): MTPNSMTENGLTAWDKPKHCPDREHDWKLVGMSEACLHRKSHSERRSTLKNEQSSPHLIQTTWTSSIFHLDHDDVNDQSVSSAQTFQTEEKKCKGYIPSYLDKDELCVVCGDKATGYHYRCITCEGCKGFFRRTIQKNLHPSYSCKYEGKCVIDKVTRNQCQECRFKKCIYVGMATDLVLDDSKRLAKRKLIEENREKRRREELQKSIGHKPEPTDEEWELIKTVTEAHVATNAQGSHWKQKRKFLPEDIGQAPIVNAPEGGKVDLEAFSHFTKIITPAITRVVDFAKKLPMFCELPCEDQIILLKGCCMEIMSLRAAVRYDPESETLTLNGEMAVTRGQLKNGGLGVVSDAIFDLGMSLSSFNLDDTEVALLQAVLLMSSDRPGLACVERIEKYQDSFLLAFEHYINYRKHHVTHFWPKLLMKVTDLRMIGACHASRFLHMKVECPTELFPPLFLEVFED
Sequence of Glucocorticoid receptor (Homo sapiens) (P04150 whole entry, looked up): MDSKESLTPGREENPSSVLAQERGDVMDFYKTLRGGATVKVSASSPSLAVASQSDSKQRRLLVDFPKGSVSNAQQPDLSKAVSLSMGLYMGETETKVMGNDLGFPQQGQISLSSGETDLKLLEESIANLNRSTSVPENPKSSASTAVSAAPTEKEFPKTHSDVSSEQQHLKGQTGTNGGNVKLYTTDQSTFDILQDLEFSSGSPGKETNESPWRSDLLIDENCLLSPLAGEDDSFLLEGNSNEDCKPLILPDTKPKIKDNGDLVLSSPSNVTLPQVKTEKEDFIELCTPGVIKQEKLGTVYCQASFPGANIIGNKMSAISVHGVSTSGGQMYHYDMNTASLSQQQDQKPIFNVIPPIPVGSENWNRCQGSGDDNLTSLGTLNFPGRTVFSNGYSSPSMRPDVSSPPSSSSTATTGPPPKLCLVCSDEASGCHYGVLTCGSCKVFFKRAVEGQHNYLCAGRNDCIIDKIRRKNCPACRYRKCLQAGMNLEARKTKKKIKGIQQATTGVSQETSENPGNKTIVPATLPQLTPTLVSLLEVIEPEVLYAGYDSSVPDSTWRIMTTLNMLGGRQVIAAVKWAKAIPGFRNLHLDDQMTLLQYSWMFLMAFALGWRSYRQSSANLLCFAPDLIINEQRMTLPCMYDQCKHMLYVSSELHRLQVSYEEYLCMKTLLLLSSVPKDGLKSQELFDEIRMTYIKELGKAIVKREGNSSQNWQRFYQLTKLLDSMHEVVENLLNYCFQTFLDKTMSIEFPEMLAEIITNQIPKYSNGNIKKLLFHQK
Sequence of Vitamin D3 receptor (Homo sapiens) (P11473 whole entry, looked up): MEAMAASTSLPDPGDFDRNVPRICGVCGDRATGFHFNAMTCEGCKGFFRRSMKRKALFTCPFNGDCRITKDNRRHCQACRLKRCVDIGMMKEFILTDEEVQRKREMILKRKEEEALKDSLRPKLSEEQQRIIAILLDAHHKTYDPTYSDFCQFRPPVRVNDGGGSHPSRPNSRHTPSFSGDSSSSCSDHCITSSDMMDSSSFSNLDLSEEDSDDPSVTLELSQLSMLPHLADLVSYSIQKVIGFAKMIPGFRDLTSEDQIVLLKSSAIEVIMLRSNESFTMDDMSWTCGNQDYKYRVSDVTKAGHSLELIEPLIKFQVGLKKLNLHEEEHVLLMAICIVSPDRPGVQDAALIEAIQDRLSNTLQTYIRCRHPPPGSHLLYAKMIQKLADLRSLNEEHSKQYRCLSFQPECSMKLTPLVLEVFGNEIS

For the molecule `CC(=O)OCC(COC(C)=O)OC(C)=O`, in experiment [1], the activation was -5.82% (inactive). Besides, the result in experiment [2], in [4], in experiment [5], in experiment [6], in experiment [7] and in experiment [8] was inactive. Moreover, the call in [10] and in experiment [16] was inactive. Moreover, the max response was -24.1% and 22.8% in [3]; -12.6% and -13.8% in experiment [9]; -8.38% in [11]; 4.6% (inactive) in experiment [12]. Besides, the activity change % (negative = inhibition) in experiment [13] was -1.64% (inactive) and -0.0126% (inactive). The Potency entry in experiment [14], in experiment [15] and in [17] was “inactive” throughout.

In the case of `Nc1ccc(S(=O)(=O)c2ccc(N)cc2)cc1`, the call in experiment [18], in [4], in experiment [5], in [6], in experiment [10] and in experiment [16] was inactive. Also, the max response in experiment [3] is -19.4% and 10.1%; in experiment [9], 9.37%; in [11] it was -11.9%; in experiment [12] it was -26.2% (inactive). Moreover, the activity change % (negative = inhibition) in [13] was -17.4% (inactive) and -7.69% (inactive). For the same molecule, the Potency entry in experiment [14], in [15] and in experiment [17] was “inactive” in each case.

As for `O=C(O)CCCCC1CCSS1` (stereo not given), in experiment [1], the activation is -0.0197% (inactive) and 20% (inactive). For the same molecule, the molecule was classed as inactive in [2], in experiment [4], in experiment [5], in experiment [6], in experiment [7] and in [8]. Besides, the outcome in [10] and in experiment [16] was inactive. The max response in experiment [3] is 4.26%; in experiment [11] it was -14.4%; in experiment [12] it was -5.4% (inactive). Moreover, the activity change % (negative = inhibition) in experiment [13] is 1.34% (inactive). Moreover, the Potency entry in [14], in [15] and in experiment [17] was “inactive” in each case.

On to `Cc1cccc(Nc2ccccc2C(=O)O)c1C`, for which the call in experiment [2], in experiment [10] and in experiment [16] was inactive. Further, the Potency entry in [14] and in experiment [17] was “inactive” in each case.

Regarding `Cc1cc(=O)[nH]c(=S)[nH]1`, the molecule was called inactive in experiment [18], in experiment [2], in experiment [5], in experiment [6], in experiment [7] and in experiment [8]. Also, the molecule was called inactive in experiment [10] and in [16]. For the same molecule, the activation in experiment [1] is -0.999% (inactive). Moreover, the max response in experiment [9] was -2.22%; in experiment [11] it was -3.7%; in [12], 1.44% (inactive). Moreover, in experiment [13], the activity change % (negative = inhibition) is 15.5% (inactive). In addition, the Potency result in experiment [14], in experiment [15] and in [17] was “inactive” in each case.

With `Cc1c(N(C)C)c(=O)n(-c2ccccc2)n1C`, the outcome in experiment [18], in [2], in experiment [4], in experiment [7], in experiment [8] and in experiment [10] was inactive. Further, the call in experiment [16] was inactive. Also, in [1], the activation is 1.22% (inactive) and -3.75% (inactive). The max response in experiment [3] was 15.6%; in [9], -14.4% and -18.2%; in experiment [11], -6.41% and -1.97%; in [12] it was -3.15% (inactive) and -4.34% (inactive). Also, the activity change % (negative = inhibition) in experiment [13] is -16.1% (inactive) and 15.3% (inactive). Besides, the Potency entry in experiment [15] is “inactive”.

On to `CC(C)=CCC/C(C)=C/CO`, for which the activation in [19] is 8.43% (inactive). In addition, the molecule was classed as inactive in [20], in experiment [18], in [2], in experiment [4], in [5] and in [6]. Further, the molecule was classed as inactive in [7], in experiment [10] and in [16]. Further, the max response in [3] was -8.02%; in experiment [9] it was -9.95%; in [11], -9.74%; in experiment [12] it was -1.85% (inactive). The activity change % (negative = inhibition) in experiment [13] was 13.2% (inactive). The Potency result in experiment [14] and in experiment [17] was “inactive” in each case.

For the molecule `COC(=O)c1ccc(O)cc1`, the activation in [1] is 15.6% (inactive). The molecule was called inactive in experiment [2], in [4], in [5], in experiment [6], in experiment [7] and in experiment [8]. Moreover, the molecule was called inactive in experiment [10] and in experiment [16]. The max response in [3] is 34.1%; in [9], 3.58%; in [11], -19.3%; in experiment [12], -10.5% (inactive). Also, in experiment [13], the activity change % (negative = inhibition) was -5.41% (inactive). Moreover, the Potency result in [14] and in experiment [17] was “inactive” throughout.
